In ChEMBL document CHEMBL1961873, “Compounds: GSK PKIS; Assays: Nanosyn kinase panel” (2012) one finds inhibition data, which are given here for 16 compounds.

Molecules are shown by their SMILES.

The target of test [1] is Casein kinase I isoform gamma-2 (Homo sapiens) (UniProt P78368). The following applies: at 1 µM.
For test [2], the target named is Casein kinase I isoform gamma-3 (Homo sapiens) (UniProt Q9Y6M4). The settings on record: at 0.1 µM.
For test [3] the target is unchanged. The settings on record: at 1 µM.
In test [4] the target is Cyclin-dependent kinase 1 (Homo sapiens) (UniProt P06493). The following applies: at 0.1 µM.
Test [5] has the same target. The settings on record: at 1 µM.
The target of test [6] is Cyclin-dependent kinase 2 (Homo sapiens) (UniProt P24941). The settings on record: at 0.1 µM.
Test [7] shares this target. The following applies: at 1 µM.
For test [8] the target is unchanged. The following applies: at 0.1 µM. The source holds these as a separate data set.
Test [9] has the same target. The settings on record: at 1 µM. The source holds these as a separate data set.
The target of test [10] is CDK3/Cyclin E (Homo sapiens) (UniProt P24864+Q00526). The settings on record: at 0.1 µM.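 Note: reported percentages are mean inhibition values.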
CDK3/Cyclin E (Homo sapiens), sequence (P24864 whole entry, looked up): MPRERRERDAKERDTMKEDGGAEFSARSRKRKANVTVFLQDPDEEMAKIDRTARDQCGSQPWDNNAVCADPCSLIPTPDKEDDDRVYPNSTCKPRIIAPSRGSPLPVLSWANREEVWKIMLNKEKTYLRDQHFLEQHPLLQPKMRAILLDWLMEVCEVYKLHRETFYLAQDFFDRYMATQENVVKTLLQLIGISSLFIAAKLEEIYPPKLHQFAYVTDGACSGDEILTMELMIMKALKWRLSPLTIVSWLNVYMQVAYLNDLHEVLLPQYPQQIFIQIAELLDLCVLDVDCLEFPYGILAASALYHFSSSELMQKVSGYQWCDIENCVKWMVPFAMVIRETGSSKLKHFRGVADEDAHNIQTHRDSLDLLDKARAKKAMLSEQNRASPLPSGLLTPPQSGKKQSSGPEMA
CDK3/Cyclin E (Homo sapiens), sequence (Q00526 whole entry, looked up): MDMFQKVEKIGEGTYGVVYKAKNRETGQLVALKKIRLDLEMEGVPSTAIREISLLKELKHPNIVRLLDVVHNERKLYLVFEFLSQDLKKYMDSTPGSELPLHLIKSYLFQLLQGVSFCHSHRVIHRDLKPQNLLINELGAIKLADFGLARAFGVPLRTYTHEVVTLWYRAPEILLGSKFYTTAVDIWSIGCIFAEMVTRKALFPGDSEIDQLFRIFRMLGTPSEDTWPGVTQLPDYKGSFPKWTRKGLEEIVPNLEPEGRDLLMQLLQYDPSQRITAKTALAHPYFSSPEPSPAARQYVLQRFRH

Cyclin-dependent kinase 1 (Homo sapiens), sequence (P06493 whole entry, looked up): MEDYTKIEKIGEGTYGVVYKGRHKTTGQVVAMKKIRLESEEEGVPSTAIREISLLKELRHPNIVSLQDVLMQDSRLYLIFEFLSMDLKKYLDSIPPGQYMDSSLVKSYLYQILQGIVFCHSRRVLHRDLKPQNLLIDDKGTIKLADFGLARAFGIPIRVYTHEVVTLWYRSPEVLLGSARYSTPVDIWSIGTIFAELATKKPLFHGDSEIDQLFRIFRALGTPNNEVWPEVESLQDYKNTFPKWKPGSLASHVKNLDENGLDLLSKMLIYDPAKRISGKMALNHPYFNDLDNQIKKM
Casein kinase I isoform gamma-2 (Homo sapiens), sequence (P78368 whole entry, looked up, canonical isoform): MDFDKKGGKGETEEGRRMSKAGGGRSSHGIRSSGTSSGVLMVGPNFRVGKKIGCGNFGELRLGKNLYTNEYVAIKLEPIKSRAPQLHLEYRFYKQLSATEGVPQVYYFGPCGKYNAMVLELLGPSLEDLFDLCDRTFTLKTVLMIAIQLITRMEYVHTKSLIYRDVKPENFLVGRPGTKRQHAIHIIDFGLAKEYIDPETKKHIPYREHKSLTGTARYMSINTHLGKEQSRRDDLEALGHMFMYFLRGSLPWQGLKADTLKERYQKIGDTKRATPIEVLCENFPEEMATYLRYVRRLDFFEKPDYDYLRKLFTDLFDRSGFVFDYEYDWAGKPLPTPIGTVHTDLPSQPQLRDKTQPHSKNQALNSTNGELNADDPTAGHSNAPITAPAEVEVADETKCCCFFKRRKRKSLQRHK
Casein kinase I isoform gamma-3 (Homo sapiens), sequence (Q9Y6M4 whole entry, looked up, canonical isoform): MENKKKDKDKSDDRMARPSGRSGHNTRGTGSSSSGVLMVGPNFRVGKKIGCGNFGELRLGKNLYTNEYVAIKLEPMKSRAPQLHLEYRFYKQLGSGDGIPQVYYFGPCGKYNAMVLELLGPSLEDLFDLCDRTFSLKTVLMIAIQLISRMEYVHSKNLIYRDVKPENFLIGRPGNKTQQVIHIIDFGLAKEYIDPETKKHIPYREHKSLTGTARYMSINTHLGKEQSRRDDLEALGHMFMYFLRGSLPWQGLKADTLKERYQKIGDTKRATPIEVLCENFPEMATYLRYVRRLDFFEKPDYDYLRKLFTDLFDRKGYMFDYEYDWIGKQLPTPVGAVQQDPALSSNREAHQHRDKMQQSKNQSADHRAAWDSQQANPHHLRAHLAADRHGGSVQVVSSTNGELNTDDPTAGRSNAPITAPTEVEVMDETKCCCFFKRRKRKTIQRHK

For the compound `Cn1cc(C=C2C(=O)Nc3cccnc32)c2ccccc21`, the inhibition in [1] stood at 3.63%; in [2] it was 1.67%; in test [3], 5.3%; in [4], 4.27%; in test [5] it was 7.4%; in test [6], 2.66%. Besides, the inhibition in test [7] was 3.89%; in test [8], 7.44%; in test [9], 8.9%; in [10], 10.7%.
On to `COc1cc2ncn(-c3cc(OCc4ccccc4C(F)(F)F)c(C(N)=O)s3)c2cc1OC`, for which the inhibition in test [1] was 1.15%; in test [2], -0.01%; in test [3], 1.63%; in test [4], -4.16%; in test [5], -1.4%; in [6] it was -2.45%. Besides, the inhibition was 1.5% in [7], 0.41% in test [8], 4.83% in test [9] and -1.21% in test [10].
Consider `[O-][S+]1CCN(Cc2ccc(-c3ccc4ncnc(Nc5ccc(OCc6ccccc6)c(F)c5)c4c3)o2)CC1`, for which the inhibition in test [1] worked out at 3.2%; in test [2] it was 1.87%; in test [3], 3.97%; in test [4] it was 0.66%; in test [5], 0.48%; in test [6], 1.07%. The inhibition in [7] was -1.12%; in test [8], 1.88%; in test [9], 2.86%; in test [10], 5.36%.
Turning to `CCn1c(-c2nonc2N)nc2c(C#CC(C)(C)O)nc(OC[C@@H](N)c3ccccc3)cc21`, the inhibition in [1] was 2.82%; in test [2], -1.72%; in [3], 1.57%; in test [4] it was -0.31%; in test [5] it was -0.33%; in test [6], 0.3%. Moreover, the inhibition was 5.96% in test [7], -0.8% in [8], 1.32% in test [9] and -0.42% in test [10].
As for `CCCN1CCC(Oc2cc(Nc3nc(Nc4cccc(F)c4C(N)=O)c4cc[nH]c4n3)c(OC)cc2Cl)CC1`, the inhibition in test [1] was 6.61%; in [2], -0.08%; in [3], 20.9%; in test [4] it was -0.34%; in test [5] it was 0.53%; in test [6], 1.48%. Further, the inhibition was 5.95% in test [7], -0.16% in [8], 0.71% in test [9] and 0.11% in test [10].
`Nc1ncnc2occ(-c3ccc(NC(=O)Nc4cccc(C(F)(F)F)c4)cc3)c12`: the inhibition in test [1] was 7.31%; in [2], 3.11%; in [3] it was 10.3%; in [4], -0.24%; in test [5] it was 4.91%; in [6] it was 2.4%. Besides, the inhibition in test [7] is 8.86%; in test [8], 4.68%; in test [9] it was 10.8%; in [10] it was 2.04%.
As for `CNC(=O)c1cncc(/C=C/c2c(Cl)cccc2Cl)c1`, the inhibition in test [1] is 7.62%; in test [2], 1.61%; in test [3] it was 4.59%; in test [4] it was -1.13%; in test [5] it was -0.82%; in [6], 0.92%. Besides, the inhibition was -0.22% in test [7], -0.41% in [8], 3.85% in test [9] and -4.75% in test [10].
As for `NCc1ccc(-c2nc(-c3ccc(Cl)c(O)c3)c(-c3ccncc3)[nH]2)cc1`, the inhibition is 2.74% in test [1]; 0.3% in test [2]; 3.09% in [3]; 1.68% in test [4]; 3.12% in test [5]; 1.79% in test [6]. The inhibition in test [7] is 0.56%; in test [8] it was 1.58%; in test [9], 2.98%; in test [10] it was 0.9%.
For the compound `CS(=O)(=O)Nc1ccc(N/C=C2\C(=O)Nc3ccccc32)cc1`, the inhibition in [1] came to 2.22%; in test [2], 0.3%; in [3], 3.9%; in test [4], 1.78%; in [5], 9.18%; in test [6], 1.42%. Besides, the inhibition is 18.1% in test [7], 2.53% in test [8], 22% in test [9] and 3.36% in [10].
Consider `COc1ccc2cc(-c3c(-c4ccncc4)nc(-c4ccc([S+](C)[O-])cc4)n3C)ccc2c1` (stereo not given), for which the inhibition came out at 2.6% in test [1]; 1.16% in test [2]; 3.28% in test [3]; 0.99% in test [4]; 2.01% in test [5]; 1.21% in test [6]. Further, the inhibition in test [7] worked out at 1.86%; in [8], 3.23%; in test [9], 3.44%; in test [10], 4.02%.
For the compound `COc1cc2ncn(-c3cc(OCc4ccccc4Cl)c(C(N)=O)s3)c2cc1OC`, the inhibition worked out at 1.68% in [1]; 1.38% in test [2]; 2.71% in test [3]; 1.92% in test [4]; 6.22% in [5]; 1.7% in [6]. The inhibition came out at 6.39% in [7], 2.24% in [8], 5.06% in [9] and 3.11% in test [10].
In the case of `CC1=C(C(=O)Nc2ccc3[nH]ncc3c2)C(c2ccc3ccccc3c2)CC(=O)N1` (stereo not given), the inhibition in test [1] worked out at 1.9%; in test [2] it was 0.93%; in [3], 3.24%; in [4] it was 0.76%; in [5], 2.25%; in [6] it was 2.98%. The inhibition is 9.64% in test [7], 3.36% in test [8], 14.2% in test [9] and 0.42% in test [10].
As to `O=C1Nc2ccc(C(=O)c3ccco3)cc2C1=Cc1cc(Cl)c(O)c(Cl)c1`, the inhibition was determined as 5.46% in [1]; 1.18% in [2]; 6.13% in [3]; 2.24% in [4]; 7.36% in [5]; 2.59% in test [6]. Besides, the inhibition in test [7] came out at 19.3%; in test [8] it was 4.71%; in test [9], 15.7%; in test [10], 0.83%.
Turning to `COc1ccc(-c2coc3ncnc(N)c23)cc1`, the inhibition in test [1] was found to be 6.12%; in [2], 3.42%; in test [3], 5.14%; in test [4], 1.77%; in test [5], 3.58%; in [6], 2.89%. The inhibition is 0.12% in test [7], 6.07% in test [8], 7.82% in test [9] and 4.84% in test [10].
With `COC(=O)Nc1nc2cc(Oc3cccc(NC(=O)Nc4cc(C(F)(F)F)ccc4F)c3)ccc2[nH]1`, the inhibition in test [1] is -0.35%; in test [2], -2.32%; in test [3] it was -1.3%; in [4] it was 2.66%; in test [5], 0.7%; in [6] it was 0.37%. Further, the inhibition in [7] is -0.89%; in [8], 0.62%; in test [9], 1.21%; in test [10] it was -0.22%.
Turning to `CCn1c(-c2nonc2N)nc2c(C#CC(C)(C)O)nc(CN3CCCC3)cc21`, the inhibition was 0.03% in [1]; -1.33% in test [2]; 0.33% in test [3]; 1.45% in [4]; 2% in [5]; 2.04% in test [6]. Besides, the inhibition in test [7] is -0.71%; in test [8], 0.5%; in test [9] it was 1.53%; in [10] it was 2.36%.

Broadly, the inhibition is the drop in the measured response relative to a control, in per cent.
